# According to PubChem BioAssay (NCI):
# This is part of a sample that, as a whole, favours compounds with a hit. Of some 79,000 tested, about 15% had one in any assay. Unmarked numbers belong to inactive results. Activity calls are given as the source filed them. Cut-off read from the data, not from the text of the source: active = growth inhibition above about 70%; inactive = the rest.
# Assay: NCI Yeast Anticancer Drug Screen. Data for the rad52 strain (AID 147);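 note: 0% = growth of vehicle-treated control cultures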
# Conditions: S. cerevisiae rad52 mutant growth inhibition; at 1.2 µM; stronger effect = higher value
# Outline: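 Here a repair-compromised yeast strain receives each compound; its growth is then quantified and normalised to vehicle-only controls.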
row,SMILES,growth inhibition [%]
1,CNC(=O)OCc1c(COC(=O)NC)c(-c2ccc(Cl)cc2)n2c1CCC2,-19
2,CC(=O)OC1CC2C(C)(C)C(=O)C=C[C@]2(C)C2CCC3(C)C(=CCC3[C@H](CO)C[C@H](O)C(=O)C(C)(C)O)[C@]12C (stereo partly specified),-7
3,CCCCCCOC(=O)NCCOC(=O)Nc1ccccc1,1
4,C[C](C)(C)[Ge]([O][Ge]([c]1ccccc1)[c]1ccccc1)([O][Ge]([c]1ccccc1)[c]1ccccc1)[C](C)(C)C,1
5,CCc1c(Cl)c(C)cc(O)c1Cl,4
6,Cc1nc(Nc2ccccc2[N+](=O)[O-])sc1C(=O)CC(=O)C(=O)Nc1c(C(C)C)cccc1C(C)C,-2
7,O=[N+]([O-])c1cccc2nc3ccccc3c(NCCCn3ccnc3[N+](=O)[O-])c12,53
8,CCCCCCC(O)CNCc1ccnc2ccc(OC)cc12 (stereo unspecified),5
9,Cc1c2cccc(Sc3ccccc3)c2c2c3c(cccc13)[S+](c1ccccc1)C2 (stereo unspecified),13
10,C=C1CCC(O)C/C1=C/C=C1\CCCC2(C)C1CCC2C(C)CCCC(C)C (stereo unspecified),-22
11,NC1=NNC2(C(N)=N1)c1ccccc1-c1ccccc12,-18
12,COc1cc2cc3c4cc(OC)c(OC)cc4cc[n+]3c(C)c2cc1OC,-21
13,COC(=O)NC1C(C)OC(OC2C/C=C(/C)C3C=CC4C(OC5CC(OC6CC(O)C(OC7CC(O)C(OC)C(C)O7)C(C)O6)C(O)C(C)O5)C(C)CC(C)C4C3(C)/C(O)=C3\C(=O)OC4(CC(C)C(CO)=CC4/C=C\2C)C3=O)CC1(C)[N+](=O)[O-] (stereo unspecified),15
14,O=C1CSC(c2cccc(Cl)c2)N1c1ccc(-c2ccc(-n3c(-c4ccccc4)nc4ccccc4c3=O)cc2)cc1 (stereo unspecified),1
15,CCOC(=O)C(C(=O)OCC)=P(c1ccccc1)(c1ccccc1)c1ccccc1,0
16,COc1ccc(N=CN(C)C)c(C)c1,-24
17,Cc1cc(S(=O)(=O)Nc2nnc3cnc4ccccc4n23)c(S)cc1Cl,-1
18,O=C(Oc1ccc2c(c1)CN(Cc1ccccc1)CO2)c1ccccc1,-3
19,CN(C)[C@@H]1C(=O)C(C(N)=O)=C(O)[C@@]2(O)C(=O)C3=C(O)c4c(O)cccc4C[C@H]3C[C@@H]12,-5
20,O=[N+]([O-])c1ccc2c(c1)/C(=N/N=C1c3ccccc3Cc3ccccc31)c1cc([N+](=O)[O-])cc([N+](=O)[O-])c1-2,9
21,Cc1nc2c(Br)cc(Br)cc2c(=O)n1-c1ccccc1NC1OCC(O)C(O)C1O (stereo unspecified),1
22,Cc1cc(N(CCOS(C)(=O)=O)CCOS(C)(=O)=O)ccc1C=Nc1ccc(-c2nc(Cc3ccccc3)sc2C)cc1,9

# Same assay, conditions: S. cerevisiae rad52 mutant growth inhibition; at 3.7 µM; stronger effect = higher value
row,SMILES,growth inhibition
1,O=C1/C(=C/c2ccccc2)CCCC1CN1CCCCC1 (stereo unspecified),35%
2,C#CCN(Cc1ccc2nc(N)[nH]c(=O)c2c1)c1ccc(C(=O)NC(CCC(=O)O)C(=O)O)cc1 (stereo unspecified),29%
3,CCOC1(c2cccc([N+](=O)[O-])c2)c2ccccc2Oc2ccccc21,2%
4,O=C(O)CNC(=S)Nc1ccccc1,-88%
5,N/C(=N/N=C/c1cc(Br)cc(Br)c1O)NO,-26%
6,C[Si](C)(C)/C=C/CCNC(C#N)c1ccccc1 (stereo unspecified),-9%
7,CCCCCCCCCCCCCCCCOP(=O)(O)OCC(N)C(=O)O (stereo unspecified),5%
8,CC1=C(C(=O)NCc2ccccc2)C(c2ccccc2)C(C(=O)NCc2ccccc2)=C(C)N1,-4%
9,O=[N+]([O-])c1cc(S(=O)(=O)Nc2ccccc2)ccc1Nc1ccccc1,13%
10,COc1cc2ccnc(-c3c4ccccc4c(N)c4c(OC)c(OC)ccc34)c2cc1OC,20%
11,CCOC(=O)C(Br)C(Br)c1ccccc1Cl (stereo unspecified),23%
12,CCOC(=O)C1=C(C)NC(C)=C(C(=O)OCCNC(=O)c2ccc(N=[N+]=[N-])cc2)C1c1ccccc1C(F)(F)F (stereo unspecified),4%
13,Cc1cc(C)c(NC(=S)NC(=O)c2ccccc2)cc1C,-58%
14,CNCCCNc1c2ccccc2nc2cccc([N+](=O)[O-])c12,85% (active)
15,COc1c(O)c(C=O)c(Br)c(C=O)c1O,6%
16,Cc1c(C)c(C)c(CSC(=N)N)c(C)c1C,-17%
17,O=C(CSC(=S)N1CCCCC1)Nc1nc2c(s1)CCCC2,6%
18,CNC(=O)OCc1c(COC(=O)NC)c(-c2ccc(Cl)cc2)n2c1CCC2,-31%
19,CC(=O)OC1CC2C(C)(C)C(=O)C=C[C@]2(C)C2CCC3(C)C(=CCC3[C@H](CO)C[C@H](O)C(=O)C(C)(C)O)[C@]12C (stereo partly specified),-4%
20,CCCCCCOC(=O)NCCOC(=O)Nc1ccccc1,3%

row,SMILES,growth inhibition
1,C[C](C)(C)[Ge]([O][Ge]([c]1ccccc1)[c]1ccccc1)([O][Ge]([c]1ccccc1)[c]1ccccc1)[C](C)(C)C,15%
2,CCc1c(Cl)c(C)cc(O)c1Cl,-9%
3,Cc1nc(Nc2ccccc2[N+](=O)[O-])sc1C(=O)CC(=O)C(=O)Nc1c(C(C)C)cccc1C(C)C,-2%
4,O=[N+]([O-])c1cccc2nc3ccccc3c(NCCCn3ccnc3[N+](=O)[O-])c12,65%
5,CCCCCCC(O)CNCc1ccnc2ccc(OC)cc12 (stereo unspecified),12%
6,Cc1c2cccc(Sc3ccccc3)c2c2c3c(cccc13)[S+](c1ccccc1)C2 (stereo unspecified),41%
7,C=C1CCC(O)C/C1=C/C=C1\CCCC2(C)C1CCC2C(C)CCCC(C)C (stereo unspecified),-3%
8,NC1=NNC2(C(N)=N1)c1ccccc1-c1ccccc12,-14%
9,COc1cc2cc3c4cc(OC)c(OC)cc4cc[n+]3c(C)c2cc1OC,-21%
10,COC(=O)NC1C(C)OC(OC2C/C=C(/C)C3C=CC4C(OC5CC(OC6CC(O)C(OC7CC(O)C(OC)C(C)O7)C(C)O6)C(O)C(C)O5)C(C)CC(C)C4C3(C)/C(O)=C3\C(=O)OC4(CC(C)C(CO)=CC4/C=C\2C)C3=O)CC1(C)[N+](=O)[O-] (stereo unspecified),40%
11,O=C1CSC(c2cccc(Cl)c2)N1c1ccc(-c2ccc(-n3c(-c4ccccc4)nc4ccccc4c3=O)cc2)cc1 (stereo unspecified),5%
12,CCOC(=O)C(C(=O)OCC)=P(c1ccccc1)(c1ccccc1)c1ccccc1,0%
13,COc1ccc(N=CN(C)C)c(C)c1,-26%
14,Cc1cc(S(=O)(=O)Nc2nnc3cnc4ccccc4n23)c(S)cc1Cl,0%
15,O=C(Oc1ccc2c(c1)CN(Cc1ccccc1)CO2)c1ccccc1,4%
16,CN(C)[C@@H]1C(=O)C(C(N)=O)=C(O)[C@@]2(O)C(=O)C3=C(O)c4c(O)cccc4C[C@H]3C[C@@H]12,-10%
17,O=[N+]([O-])c1ccc2c(c1)/C(=N/N=C1c3ccccc3Cc3ccccc31)c1cc([N+](=O)[O-])cc([N+](=O)[O-])c1-2,32%
18,Cc1nc2c(Br)cc(Br)cc2c(=O)n1-c1ccccc1NC1OCC(O)C(O)C1O (stereo unspecified),4%
19,Cc1cc(N(CCOS(C)(=O)=O)CCOS(C)(=O)=O)ccc1C=Nc1ccc(-c2nc(Cc3ccccc3)sc2C)cc1,52%
